Bioassay records from PubChem BioAssay.
This is a sample that favours compounds with a hit; in the whole collection about 11% have one here.
12-hLO inh = 12-hLO (ALOX12) enzyme inhibition | P18054 | purified 12-hLO, xylenol orange hydroperoxide absorbance | Potency, µM (top dose mostly 57.1 µM), inactives show at the top dose activity change, negative = inhibition, most hits filed as inhibitors | hit rate 0.12% among 150,000; active = well fitted curve in the direction sought with a large enough effect; inconclusive = small, poorly fitted or top-dose-only effect, or another doubt; inactive = no such curve, though single readings can be large; an effect the other way counts as inactive or inconclusive; note: potency is the fitted concentration of half-maximal effect; nearly all actives have a fitted effect of over 55% in size
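Lipoxygenase turnover measured by absorbance at 573 and 405 nm after Fe-XO development. Human 12hLO 150 nM, arachidonate 40 uM, pH 7.0 Hepes buffer with detergent; 15 min compound preincubation, 30 min reaction.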
IMPase Li cell = cell-permeable IMPase inhibitors with lithium potentiation | CHO-M1 cells, IP1 TR-FRET (IP-One), carbachol + lithium | Potency, µM (series often up to 59.4 µM), inactives show top-dose activity, negative = IMPase inhibition, hits mostly inhibitors | hit rate 0.35% among 210,000 | AID 1457; active = well fitted curve in the direction sought with a large enough effect; inconclusive = small, poorly fitted or top-dose-only effect, or another doubt; inactive = no such curve, though single readings can be large; an effect the other way counts as inactive or inconclusive;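 note: IP1 builds up when IMPase is blocked and the TR-FRET signal falls; potency is the fitted concentration of half-maximal effect; plate controls were basal vehicle for no effect and high inhibitor control for full effect; nearly all actives have a fitted effect of over 50% in size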
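CHO-M1, 2000 cells/well, 16–30 h culture; cpd + low Li+, 30 min 37C; lysis with d2-IP1/Eu-anti-IP1 Ab, 10 min RT; TR-FRET 665/620 ratio and 620 channel; AC50 via Hill.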
HPGD block = inhibitors of human 15-hydroxyprostaglandin dehydrogenase (HPGD); purified HPGD, NADH fluorescence kinetic, PGE2 substrate; Potency, µM, for inactives: top-dose activity change, negative = inhibition, most hits filed as inhibitors; hit rate 4.3% among 150,000; note: potency is the fitted concentration of half-maximal effect
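NADH formation kinetics: reaction with 30 uM PGE2 and 1 mM NAD+ (final), 20 nM enzyme, Tris-HCl pH 8 with Tween 20, after 15 min compound preincubation at room temperature. Fluorescence change, last versus first of five reads.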
ALDH1A1 block = blocks purified human ALDH1A1 activity | AID 1030 | P00352 | Purified ALDH1A1, NADH fluorescence, propionaldehyde substrate | Potency, µM (titrated, usually from 75.3 µM), for the others: top-dose activity, negative = inhibition, actives largely listed as inhibitors | hit rate 7.3% among 220,000;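 note: potency is the fitted concentration of half-maximal effect; plate controls were no enzyme wells and a reference inhibitor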
Target sequence (P00352 whole entry, looked up): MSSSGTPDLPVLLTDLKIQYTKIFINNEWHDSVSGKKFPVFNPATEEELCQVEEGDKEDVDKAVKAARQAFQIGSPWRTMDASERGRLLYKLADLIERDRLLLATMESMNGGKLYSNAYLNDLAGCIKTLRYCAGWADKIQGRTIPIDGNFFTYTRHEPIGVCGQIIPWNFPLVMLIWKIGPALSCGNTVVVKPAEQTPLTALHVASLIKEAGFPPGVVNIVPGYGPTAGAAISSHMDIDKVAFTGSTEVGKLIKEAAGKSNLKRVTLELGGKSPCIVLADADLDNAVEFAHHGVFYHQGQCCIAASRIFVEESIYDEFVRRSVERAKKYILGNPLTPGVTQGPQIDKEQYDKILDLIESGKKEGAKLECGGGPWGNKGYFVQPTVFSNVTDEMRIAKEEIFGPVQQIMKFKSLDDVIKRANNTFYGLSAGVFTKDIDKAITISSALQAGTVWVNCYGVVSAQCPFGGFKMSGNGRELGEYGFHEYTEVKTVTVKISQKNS
PNC inhibitor = inhibitors of perinucleolar compartment assembly; PC3M PTB-GFP, PNC prevalence imaging, 16 h; stronger effect = lower value; activity change (PNC), negative = inhibition, % at 10 µM; hit rate 3.1% among 140,000;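 active = readout at or below -70, meaning at least 70% loss of cells showing the perinucleolar compartment, a nuclear body marking cancer cells; inconclusive = readout between -30 and a set limit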;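 note: plate controls were DMSO wells for no effect and camptothecin positive control wells for full effect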
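Compounds are pinned in duplicate onto adhered PC3M cells stably expressing GFP-tagged PTB and incubated 16 h at 37 C. Cells are then fixed, nuclei stained with Hoechst, and PNC-positive cells counted.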
IMPase inh = membrane-permeable compound that blocks inositol monophosphatase; 120,000 tested, under 10 active; AID 901; CHO-M1 cells, IP1 accumulation, HTRF TR-FRET ratio; inhibition (IP1 accumulation), % at 46.1 µM; P97697; active = well fitted curve in the direction sought with a large enough effect in the signal ratio, not every such curve was filed as active; inconclusive = small, poorly fitted or top-dose-only effect, or a change in a side signal; inactive = no such curve, though single readings can be large or run the other way; the % refers to the signal ratio;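 note: cells stimulated with carbachol in lithium chloride buffer; plate controls were DMSO basal wells for no effect and reference inhibitor wells for full effect; higher means more IMPase inhibition seen as more IP1 and lower FRET ratio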
Target sequence (P97697 whole entry, looked up): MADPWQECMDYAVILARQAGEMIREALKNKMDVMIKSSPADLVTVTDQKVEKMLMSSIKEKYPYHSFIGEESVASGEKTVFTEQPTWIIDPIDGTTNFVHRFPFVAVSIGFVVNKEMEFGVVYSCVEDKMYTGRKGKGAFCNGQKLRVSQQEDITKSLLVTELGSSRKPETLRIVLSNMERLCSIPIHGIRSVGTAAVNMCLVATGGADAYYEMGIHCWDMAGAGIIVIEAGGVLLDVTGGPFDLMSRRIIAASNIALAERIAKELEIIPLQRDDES
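Seeded CHO-M1 cells were dosed with compound at up to 46 uM, stimulated with carbachol for 30 min, then lysed in IP-One detection reagents. Higher IP1 lowers the TR-FRET signal.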
Active calls of the source: *; ? = inconclusive; . = not tested or not shown; [ ] = dose if it differs, or a comment. Unless noted, calls come from the whole dose curve; as a rule, active = well fitted inhibition curve with a large enough effect (not every such curve was filed as active); inconclusive = small, poorly fitted or top-dose-only effect, or another doubt; inactive = no such curve, though single readings can be large or run the other way. Unless noted, % is set by controls: 0 for no effect and ±100 for the full control effect.

SMILES | 12-hLO inh | IMPase Li cell | HPGD block | ALDH1A1 block | PNC inhibitor | IMPase inh
Cc1ccc(S(=O)(=O)N[C@H]2COC(=O)[C@H](C)COC(=O)[C@H](C)NC(=O)C/C=C\[C@H]2C)cc1 | . | . | . | 3.3%[13.5 µM] | . | .
Cc1noc(C)c1-c1nc(NC2CCNCC2)c2ccccc2n1 | . | -3.2% | . | -0.6% | . | .
Cc1ccc(C2NC(=S)NC3=C2C(=O)CC(C)(C)C3)cc1 (configuration not stated) | -3.0% | 4.3% | -19.3% | 0.794µM* | ? | -5.7
COc1ccc(CC[N@+]2(C)COc3cc4oc(=O)cc(C)c4cc3C2)cc1OC | 7.1%[11.4 µM] | 0.0% | 1.1% | -2.1%[13.5 µM] | . | .
CCOC(=O)c1c(NC(=S)Nc2ccc(F)cc2)sc2c1CCC2 | -13.9% | -29.9%[38.3 µM] | 0.9% | -11.5% | 26.5 | -15.4
O=C(O)c1cccc(N2C(=O)/C(=C/c3ccc([N+](=O)[O-])cc3)C=C2c2ccccc2)c1 | . | -8.3% | . | 25.1µM* | . | .
COc1c2ccoc2cc2oc(C)cc(=O)c12 | -1.7% | 0.8% | ? | -8.4% | . | .
COc1ccc(CCNC(=O)COC(=O)C23CC4CC(CC(C4)C2)C3)cc1 | 1.1% | -1.7% | -3.2% | 22.4µM* | -1.3 | 3.3
O=C(O)[C@@H]1[C@@H](C(=O)Nc2ncccn2)[C@@H]2C=C[C@@H]1O2 | 6.2%[11.4 µM] | 3.3% | -8.1% | -0.8%[13.5 µM] | . | .
CC1CCCN(C2=C(NS(=O)(=O)c3ccc(Cl)cc3)C(=O)c3ccccc3C2=O)C1 (configuration not stated) | -2.8% | 41.9% | -25.4% | 12.6µM* | ? | .
Cc1ccccc1C(=O)c1cccn1CC(=O)N1CCCCCC1 | -5.8% | . | . | 3.98µM* | 17.2 | ?
Oc1[nH]c(=S)sc1C=C1N=c2ccccc2=N1 | . | . | . | 5.9% | . | .
COc1cccc(-n2nnc3c(=O)n(Cc4ccccc4F)cnc32)c1 | -12.4% | -6.8%[38.3 µM] | 5.62µM* | ? | -27.7 | -1.1
O=C(O)c1ccccc1NCn1c(=S)sc2ccccc21 | -0.1%[11.4 µM] | 2.2% | ? | ? | . | .
Cc1cccc(NC2=C/C(=N/S(=O)(=O)c3cccs3)c3ccccc3C2=O)c1 | 0.4% | -7.4% | -13.1% | -1.4% | -97.0* | .
O=C(NN=C1CCCC1)c1sc2ccccc2c1Cl | . | -2.0% | . | 15.8µM* | . | .
Cc1cnc(CNc2nc(-c3cccc(NS(C)(=O)=O)c3)nc3ccccc23)cn1 | . | 10.3% | . | 10.0% | . | .
CCOc1ncccc1C(=O)Nc1nnc(C(CC)CC)s1 | . | 6.4% | . | 4.47µM* | . | .
O=C(O)CC/C(=C\c1ccc(N2CCCC2)c([N+](=O)[O-])c1)c1nc2ccccc2s1 | . | -0.2% | . | 1.26µM* | . | .
Cc1ccc(-n2nnnc2SCC(=O)NC2CCCc3ccccc32)c(C)c1 (configuration not stated) | -11.6% | 17.1% | -23.3% | ? | 12.5 | .
CC(C)(C)N1CSC(=S)N(Cc2ccccc2)C1 | . | -3.6% | . | 31.6µM* | . | .
CC(C)c1ccc(OCC(=O)Nc2cccc(C(=O)Nc3ccccc3C(=O)O)c2)cc1 | . | -9.3% | . | 20µM* | . | .
Cc1cc(C)nc(SCCS(=O)Cc2ccc(Cl)cc2)n1 (configuration not stated) | -2.8% | -14.1% | -7.4% | ? | -110.0* | -7.4
Cc1ccc(C)c2[nH]c(=O)c(CN(CCN3CCOCC3)Cc3nnnn3CC3CCCO3)cc12 (configuration not stated) | -1.8% | 0.4%[38.3 µM] | -15.1% | ? | 3.0 | 3.9
S=c1[nH]nc(-c2cc(-c3ccccc3)n[nH]2)n1/N=C/c1ccc(Cl)cc1 | . | . | . | -0.2% | . | .
SMILES | 12-hLO inh | IMPase Li cell | HPGD block | ALDH1A1 block | PNC inhibitor | IMPase inh
COc1ccc(N2CCC(CNC(=O)Nc3ccccc3)C2)cc1 (configuration not stated) | -21.8% | 55.9%[38.3 µM] | ? | 5.01µM* | 3.0 | -0.4
CC(=O)/C(N=Nc1c(C)n(C)n(-c2ccccc2)c1=O)=C(\C)O | . | -1.4% | . | 3.8% | . | .
O=C(/C=C/c1ccc[nH]1)c1ccccc1 | . | 4.6% | . | -3.2% | . | .
Nc1ccc(N2CCOCC2)c2nonc12 | . | 11.5% | . | 20µM* | . | .
COc1cc(CNC2CCCC2)cc(Cl)c1OCc1ccc(F)cc1 | -6.1% | 16.3%[38.3 µM] | 0.0% | 17.1% | ? | -1.9[1.84 µM]
O=C(CNC(=S)N(Cc1ccccc1F)C1CCCCC1)NCCCN1CCOCC1 | . | -5.9% | . | ? | . | .
O=C(NN=C1CCCCCCC1)c1ccc2ccccc2n1 | . | 24.9% | . | 1.58µM* | . | .
Cc1noc(C)c1C(=O)N1CCC2(CCN(Cc3cc(C(F)(F)F)cc(C(F)(F)F)c3)CC2)CC1 | 3.3% | 14.0% | -9.1% | 6.3% | . | .
CC1(C)CC(=O)C2=C(C1)N(N1CCOCC1)C(N)=C(C#N)C2c1cccs1 (configuration not stated) | -6.0% | 3.4% | -11.4% | 9.1% | -25.4 | .
CCCCCn1c(NC(=O)c2ccco2)c(S(=O)(=O)c2ccc(C)cc2)c2nc3ccccc3nc21 | ? | 11.2µM* | ? | ? | 2.9 | ?
N#Cc1ccc(CN2CC3(CCN(C(=O)c4ccncc4)CC3)C2)cc1 | 2.7% | 13.5% | -2.6% | 4.8% | . | .
Cc1ccc(NC(=O)CCSc2nc(-c3ccco3)cc(C(F)(F)F)n2)cc1F | . | . | . | . | . | -1.9
CN(C)c1ccc(-c2ccncc2)cc1 | -15.0% | 26.1%[38.3 µM] | -7.2% | -1.9% | -18.4 | 5.6
